# Most compounds without a hit are left out; they make up all but 19% or so of the library.
# HT1080-NT tox = kills 2HG-producing HT-1080-NT fibrosarcoma cells | HT-1080-NT fibrosarcoma viability, CellTiter-Glo ATP luminescence, 48 h | Potency, µM (series often up to 46.1 µM), most hits filed as cytotoxic | actives 1.6% (n = 360,000) | AID 686970;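 note: NT is the 2HG producing partner of a matched IDH1 knockdown line; nearly all actives have a fitted effect of over 55% in size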
#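 HT-1080-NT fibrosarcoma cells (2HG-overproducing), 750 cells/well in RPMI with 5% FBS, dosed after 2 h and incubated 48 h at 37C. CellTiter-Glo luminescence normalized to DMSO and no-cell wells; concentration-response curves fitted and classed.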
# IL-1B inflam inh = inhibitors of inflammasome signaling (IL-1 beta secretion) | THP-1 LPS/ATP IL-1B secretion, AlphaLISA, 16 h; stronger effect = lower value | activity change, % at 57.5 µM | actives 4.7% (n = 360,000); in the data active = activity change below about -50%; inconclusive = mostly about -30% to -49%
#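 Secreted IL-1B measured by AlphaLISA bead assay after 16 h compound exposure of THP-1 cells; compounds (final up to 57.5 uM) added 1 h before LPS (250 ng/mL) and ATP (1.25 mM) stimulation; lower signal means less secretion.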
# DT40 TDP1 CPT = DT40-hTDP1 cell growth loss with CPT. Potency, µM (titrated, usually from 46.2 µM), actives largely listed as inhibitors. chicken DT40 Tdp1-/-;hTDP1 cells + 20 nM CPT, ATP luminescence, 48 h. actives 12% (n = 420,000); note: nearly all actives have a fitted effect of over 55% in size
#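 Chicken DT40 Tdp1-/- cells stably complemented with human TDP1 were seeded at 400 cells/well in medium containing 20 nM camptothecin, exposed to pin-transferred compounds, and grown at 37 °C for at least 48 hr. Viability was read as ATP luminescence.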
# HT1080 IDH1KD tx = HT-1080 IDH1 knockdown cell toxicity (counter line); AID 686971; HT-1080 IDH1 knockdown viability, ATP luminescence, 48 h; actives 2% (n = 360,000); Potency, µM (titrated, usually from 46.1 µM), usual class: cytotoxic
#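 Luminescent ATP read-out (CellTiter-Glo, 10 min at room temperature) after 48 h compound exposure at 37 °C gave viability of IDH1-knockdown HT-1080 cells. Activity was normalised to DMSO and cell-free wells, then fitted as concentration-response curves.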
# uPA surface inh = blocks generation of uPA at the cell surface. cell surface uPA generation assay, qHTS. Potency, µM (titrated, usually from 38.3 µM), usual class: inhibitors. actives 0.31% (n = 330,000); active = well fitted inhibition curve with a large enough effect; inconclusive = small, poorly fitted or top-dose-only effect; inactive = no such curve, though single readings can be large or run the other way; tested in mouse RAW 264.7 cells; note: nearly all actives have a fitted effect of over 55% in size
# TDP1 cell noCPT = qHTS for Inhibitors of human tyrosyl-DNA phosphodiesterase 1 (TDP1): qHTS in cells in absence of CPT. DT40 Tdp1-/- hTDP1 cells, no CPT, ATP luminescence, 48 h. Potency, µM (highest dose often 46.2 µM), usual class: inhibitors. actives 15% (n = 420,000); note: nearly all actives have a fitted effect of over 55% in size
#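 Chicken DT40 Tdp1-/- cells stably complemented with human TDP1 were seeded at 400 cells/well with DMSO in place of 20 nM camptothecin. After compound pinning, cells grew at least 48 hr at 37 °C; viability read by CellTiter-Glo luminescence.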
# A number is an active result; n = inactive; u = inconclusive; x = no result given; [ ] = dose if it differs, or a comment. Unless noted, calls come from the whole dose curve; as a rule, active = well fitted curve in the direction sought with a large enough effect; inconclusive = small, poorly fitted or top-dose-only effect, or another doubt; inactive = no such curve, though single readings can be large; an effect the other way counts as inactive or inconclusive.
SMILES,HT1080-NT tox,IL-1B inflam inh,DT40 TDP1 CPT,HT1080 IDH1KD tx,uPA surface inh,TDP1 cell noCPT
NC(=O)CSc1ccc2nnc(-c3ccncc3)n2n1,x,x,n,x,x,n
Cc1ccsc1C(=O)N1CCc2ccccc2C1,n,n,n,n,n,n
COc1cc2cnc(-c3ccccc3)c(-c3ccc(C(F)(F)F)cc3)c2cc1OC,n,n,u,n,n,u
O=[N+]([O-])c1ccc(Oc2cccc(C(F)(F)F)c2)nc1,n,n,13µM,n,n,u
Cc1sc2ncn(CC(=O)N3CCN(c4ccccc4)CC3)c(=O)c2c1S(=O)(=O)N1CCC(C)CC1,x,x,u,x,x,23µM
COc1ccccc1/C=C/C(=O)/C=C/c1ccccc1O,6.51µM,-98.3,2.91µM,5.8µM,n,2.91µM
CC1=CC(=O)C(C(C)C)=C/C1=N/OS(=O)(=O)c1ccccc1,8.2µM,-101.0,0.581µM,5.8µM,3.98µM,0.581µM
CCOc1ccc(CCNC(=O)c2ccc(CS(=O)Cc3cccc(Cl)c3)o2)cc1 (stereo not drawn),n,u,u,n,n,15µM
COc1ccccc1-c1ccnc(-n2ncc(C(=O)N3CCN(C4CCCC4)CC3)c2-c2ccco2)n1,x,x,n[9.04 µM],x,x,n
CC(=O)Nc1sc2c(c1-c1nc3ccccc3s1)CCN(C(C)C)C2,12µM,-105,2.3µM,12µM,u,2.6µM
COCCCNc1nc2c(c(=O)n(Cc3ccccc3)c(=O)n2C)n1C,x,x,n,x,x,n
N#CCCN1CCN(Cc2ccccc2)CCC1=O,n,n,n,n,n,n
Cc1cn(C)c(CC(=O)NCc2ccc(F)cc2)c1C(=O)O,x,x,n,x,x,n
Cc1ccccc1OCCCCCNCCO,n,n,n,n,x,n
O=C(c1ccc2c3c(cccc13)CC2)C1CCCN(Cc2cccnc2)C1 (stereo not drawn),n,-78,n,n,n,u
CC(=O)Nc1ccc(S(=O)(=O)N(C)CC(=O)N2CCN(C(=O)c3ccco3)CC2)cc1,n,n,n,n,n,n
Cc1ccc(C(C)C)c(OCC(=O)Nc2ccc(N3CCOCC3)cc2N2CCOCC2)c1,n,n,23µM,n,n,18µM
CCCCn1c(N)c(N(CCOC)C(=O)Cn2c(=O)oc3ccccc32)c(=O)[nH]c1=O,n,n,n,n,n,n
CN(C1CCCCC1)S(=O)(=O)c1ccc(F)c(C(=O)Nc2ccc(C(F)(F)F)cc2)c1,x,x,23µM,x,x,21µM
COc1ccc(C)cc1NS(=O)(=O)c1ccccc1,n,n,n,n,n,u
COc1ccc(NC(=O)COc2cccc(C(F)(F)F)c2)cn1,n,n,n,n,n,u
COc1cc(OC)c(OC)cc1CN1CCN(Cc2ccc(SC)cc2)CC1,n,n,u,n,n,13µM
CCOc1ccc(CNC(=O)C(C)n2ccc3cc(S(=O)(=O)N4CCCC4)ccc32)cc1 (stereo not drawn),u,n,u,n,n,21µM
COc1cc(CN2CCCC(n3cc(C(=O)N4CCCCC4)nn3)C2)cc2c1OCO2 (stereo not drawn),x,x,n[9.04 µM],x,x,n
Cc1cccc(C(=O)OCC(=O)N2CCCCCC2)c1C,n,n,u,n,n,21µM
SMILES,HT1080-NT tox,IL-1B inflam inh,DT40 TDP1 CPT,HT1080 IDH1KD tx,uPA surface inh,TDP1 cell noCPT
Cc1nnc(NC(=O)CSCc2cc(=O)c3ccc(C)c(C)c3[nH]2)s1,x,x,n,x,x,u
C=CCN=C1N[C@@H](c2ccc(Br)cc2)C(C(=O)OC)=C(C)N1Cc1ccccc1,x,x,13µM,x,x,u
COc1cc(C(=O)NC(=S)N(CCC#N)Cc2cccnc2)cc(OC)c1OC,n,n,n,n,n,u
CC1(C(=O)Nc2cccc3cccnc23)CCN1Cc1ccc(-c2ccccc2)o1 (stereo not drawn),n,n,23.1µM,n,x,18.4µM
CC(=O)NCCNc1nc(-c2ccccc2C)nc2ccccc12,x,x,n,x,x,n
O=C(N/N=C/c1ccc([N+](=O)[O-])cc1)c1cc(C2CC2)nc2ccccc12,25.9µM,n,9.2µM,23.1µM,u,7.31µM
CCCN1CC(CSC)C[C@H]2c3cccc4[nH]cc(c34)C[C@H]21 (stereo partly drawn),x,x,n,x,x,n
CCC(CC)C(=O)Oc1c(C(=O)N(C)C)cccc1-c1ccccc1,n,n,n,n,n,n
Cn1cccc1Cc1nnc(SCC(=O)NCc2ccc(F)cc2)n1-c1ccc(F)cc1,n,n,u,n,n,n
O=C(Nc1cnn(Cc2c(Cl)cccc2Cl)c1)c1ccc([N+](=O)[O-])cc1,n,n,u,n,n,16.4µM
CC(C)(C)N(Cc1ccccc1)C(=O)CN1C(=O)NC2(CCCCCC2)C1=O,n[9.24 µM],n,u,n,n,n
Cc1cc2c(cc1C)NC(c1c(C)n(C)n(-c3ccccc3)c1=O)C1=C(CC(C)(C)CC1=O)N2 (stereo not drawn),n,u,16.4µM,n,n,u
Cn1cc(S(=O)(=O)c2ccc(Cl)cc2)c(=O)c2cc(F)c(N3CCCC3)cc21,x,x,21µM,x,x,16µM
Oc1ccc(Oc2ccc(Oc3ccc(O)cc3)cc2)cc1,n,n,5.8µM,n,u,4.11µM
COc1ccc(CN(C)C(=O)c2cccc(NS(=O)(=O)c3ccccc3)c2)cc1F,n,n,n,n,n,n
Nc1[nH]c(=O)[nH]c(=O)c1N=Nc1ccc(C(=O)O)cc1,n,n,n,n,n,n
Cc1cccc(C(=O)NC(=S)N2CCN(C)CC2)c1,13µM,n,u,10µM,n,u
CC(=O)Nc1ccc(NC(=O)c2ccc([N+](=O)[O-])cc2Cl)cc1,n,n,n,n,n,n
Clc1ccc2c(NNc3ccccc3Cl)ccnc2c1,n,n,u,n,n,u
Cc1ccccc1Cn1cc(CCC(=O)NC(C)c2ccccc2)c2ccccc21 (stereo not drawn),x,x,13µM,x,x,23µM
CC1(C)CC2CC(C)(CN2C(=O)COC(=O)c2cncc(Br)c2)C1 (stereo not drawn),n,n,n,n,n,n

# From PubChem BioAssay
